Results on 26 compounds are retold here after PubChem BioAssay (EPA / NIEHS).

Values joined by “and” are separate entries in the source; they are usually repeats but may differ in a detail not shown here. Equal entries are not always repeated. More than one record can exist for a structure, and the calls need not agree. Active and inactive are the calls of the source. How the source made its calls: active means hit-call score of the fitted dose curve at least 0.9, where 1 is the maximum; inactive means score below 0.9.

Read-out in this test: Keratin 19 (KRT19), KRT19 (gene 3880)
Nature of the test: LTEA_HepaRG_KRT19: Life Technologies and Expression Analysis (LTEA) Assay for Keratin 19 (KRT19) using HepaRG (AID 2283512). Particulars: mRNA level, 48 h; actives raise or lower the signal. The essentials: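 KRT19 transcript levels, measured by Fluidigm qRT-PCR against three housekeeping genes, are fitted for gain or loss of signal relative to DMSO. Human HepaRG cells receive test chemicals (top 100 uM, half-log steps, 0.5% DMSO) for 48 hours.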
`Cc1nn(C)c(Oc2ccccc2)c1C=NOCc1ccc(C(=O)OC(C)(C)C)cc1`: the AC50 is 2.05 µM (active).

With `CCCCOCCOCCOCc1cc2c(cc1CCC)OCO2`, the call was inactive.

In the case of `S=C(S)NCCNC(=S)S.[Mn+2].[S-]C([S-])=NCCN=C([S-])[S-].[Zn+2]`, the AC50 was 5.39 µM (active) and 11.4 µM (active); the result was inactive.

With `CCOC(=O)C(C)Oc1ccc(Oc2nc3ccc(Cl)cc3o2)cc1` (configuration not stated), the result was inactive.

Turning to `CCOC(=O)COc1cc(-n2ncc(C(F)(F)F)c(C)c2=O)c(F)cc1Cl`, the result was inactive.

As for `CSC(=O)c1cccc2nnsc12`, the compound was called inactive.

On to `O=C(O)c1ccccc1`, for which the result was inactive.

In the case of `CCCCOC(=O)[C@@H](C)Oc1ccc(Oc2ccc(C(F)(F)F)cn2)cc1`, the call was inactive.

As for `CCCOC(=O)c1ccc(C(=O)OCCC)nc1`, the call was inactive.

Turning to `CC(=O)S[C@@H]1CC2=CC(=O)CC[C@]2(C)[C@H]2CC[C@@]3(C)[C@@H](CC[C@@]34CCC(=O)O4)[C@H]12`, the call was inactive.

For `CC(C)CCCCCCc1ccc(O)cc1`, the compound was classed as inactive.

For `CCC(C)OC(=O)N1CCCCC1CCO` (configuration not stated), the compound was called inactive.

Consider `OB(O)O`, for which the outcome was inactive.

For the compound `C[C@]12C[C@H](O)[C@H]3[C@@H](CCC4=CC(=O)CC[C@@]43C)[C@@H]1CC[C@@H]2C(=O)CO`, the compound was called inactive.

On to `CC(C)(C)[C@@H](O)[C@@H](Cc1ccc(Cl)cc1)n1cncn1`, for which the outcome was inactive.

In the case of `CCCCCOC(=O)COc1cc(N2C(=O)C3=C(CCCC3)C2=O)c(F)cc1Cl`, the compound was called inactive.

`CC(C)(c1ccc(O)cc1)c1ccc(O)cc1`: the result was inactive.

As for `C=CCOC(Cn1ccnc1)c1ccc(Cl)cc1Cl` (configuration not stated), the AC50 is 12.3 µM (active).

For the compound `c1ccc(Nc2ccccc2)cc1`, the compound was classed as inactive.

With `O=C(Nc1ccc([N+](=O)[O-])cc1Cl)c1cc(Cl)ccc1O`, the AC50 is 1.48 µM (active).

As to `CCN(Cc1c(F)cccc1Cl)c1c([N+](=O)[O-])cc(C(F)(F)F)cc1[N+](=O)[O-]`, the AC50 was 18.1 µM (active).

Take `C[C@]12CC[C@@H]3c4ccc(O)cc4C[C@@H](CCCCCCCCCS(=O)CCCC(F)(F)C(F)(F)F)[C@H]3[C@@H]1CC[C@@H]2O` (some centres not stated): the outcome was inactive.

`C#CCOC(=O)[C@@H](C)Oc1ccc(Oc2ncc(Cl)cc2F)cc1`: the result was inactive.

With `S=C([S-])NCCNC(=S)[S-].[Mn+2]`, the AC50 is 10 µM (active).

In the case of `CN(C)C(=O)Nc1ccc(Cl)c(Cl)c1`, the AC50 is 50 µM (active).

In the case of `CCN(CC)C(=O)c1cccc(C)c1`, the compound was classed as inactive.
